Here are results for 18 compounds from PMC5540273 (PLoS ONE, 2017).

Among the test systems are LYN; MAK; MAP3K15; MAP3K1; MAP3K2; MAP3K3; MAP3K4; MAP4K2; MAP4K3.
Holding throughout (conditions): concentration: 1 μM, replicates: in singlicate; n = 1
The next test relates to T1, LZK.
T1 construct: gene MAP3K13

Molecules are shown by their SMILES.
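Also: KINOMEscan kinase panel screen.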

Take `CN(C)CCN(C)C(=O)c1cc(-c2ccncc2)c(-c2ccc(Cl)c(O)c2)o1.Cl.Cl` [SB-710397]: the “%Inh” value in the test with LYN is on record as 24%; in the test with LZK it was 15%; in the test on MAK, 42%; in the test with MAP3K15, 0%; in the test on MAP3K1 it was 2%; with MAP3K2, 0%. Further, the “%Inh” value with MAP3K3 was 0%; in the test on MAP3K4 it was 14%; with MAP4K2, 0%; in the test with MAP4K3, 0%.
For `O=C(Nc1ccccc1)Nc1cccc(Oc2ccc3nccn3n2)c1`, the “%Inh” value turned out to be 0% in the test on LYN; 0% in the test on LZK; 27% with MAK; 0% with MAP3K15; 0% in the test with MAP3K1; 0% with MAP3K2. Also, the “%Inh” value in the test with MAP3K3 amounted to 0%; in the test on MAP3K4, 4%; with MAP4K2, 0%; with MAP4K3, 9%.
Consider `O=C(Nc1ccc2c(c1)OCO2)NC1CCN(c2ccnc(Nc3ccc(F)cc3)n2)C1` (stereo not drawn) [GSK1379724], for which the “%Inh” value in the test on LYN was found to be 0%; with LZK it was 0%; in the test on MAK, 0%; in the test on MAP3K15, 0%; in the test on MAP3K1, 11%; with MAP3K2 it was 6%. Further, the “%Inh” value is on record as 0% in the test with MAP3K3, 40% with MAP3K4, 0% in the test on MAP4K2 and 0% with MAP4K3.
As to `CC(=O)Nc1nc2cnc(Nc3cc(NC(=O)c4cccc(CCC#N)c4)ccc3C)nc2s1`, the “%Inh” value with LYN was found to be 25%; with LZK, 24%; with MAK it was 0%; with MAP3K15, 8%; in the test on MAP3K1, 0%; in the test with MAP3K2, 0%. For the same compound, the “%Inh” value with MAP3K3 was found to be 20%; with MAP3K4, 0%; in the test with MAP4K2, 0%; in the test with MAP4K3, 0%.
Consider `CS(=O)(=O)c1ccc(-c2c(-c3ncn[nH]3)sc(N3CCOCC3)c2C#N)cc1`, for which the “%Inh” value in the test with LYN worked out at 0%; with LZK it was 0%; in the test with MAK it was 36%; in the test with MAP3K15 it was 0%; with MAP3K1, 26%; in the test on MAP3K2 it was 6%. For the same compound, the “%Inh” value was 27% in the test with MAP3K3, 2% with MAP3K4, 0% in the test with MAP4K2 and 0% in the test on MAP4K3.
`CC(C)(C)c1ccc(C(=O)Nc2cn3cc(-c4cccnc4)ccc3n2)cc1`: the “%Inh” value in the test with LYN is reported as 16%; with LZK it was 0%; with MAK, 46%; in the test with MAP3K15 it was 46%; in the test on MAP3K1, 1%; in the test with MAP3K2, 9%. The “%Inh” value with MAP3K3 was determined as 26%; with MAP3K4, 17%; in the test on MAP4K2, 0%; in the test on MAP4K3, 5%.
Regarding `COc1cc2nccc(Nc3ccc(NC(=O)c4ccc(C)cc4)c(O)c3)c2cc1OC.Cl` [GW440132], the “%Inh” value with LYN came to 28%; with LZK, 0%; in the test on MAK it was 13%; in the test with MAP3K15, 13%; with MAP3K1, 10%; in the test on MAP3K2 it was 9%. Besides, the “%Inh” value in the test with MAP3K3 worked out at 0%; in the test on MAP3K4, 2%; in the test on MAP4K2 it was 0%; in the test with MAP4K3, 8%.
Regarding `COc1ccccc1CNC(=O)c1cc(C(=O)c2ccccc2C)c[nH]1` [GSK364507], the “%Inh” value with LYN turned out to be 0%; in the test on LZK, 0%; in the test on MAK, 7%; in the test on MAP3K15, 3%; in the test with MAP3K1 it was 6%; in the test with MAP3K2, 15%. The “%Inh” value in the test on MAP3K3 came out at 0%; in the test on MAP3K4, 32%; in the test on MAP4K2, 0%; with MAP4K3, 0%.
For the compound `Fc1cc(Cl)ccc1Nc1ccnc2cc(-c3ccc(CN4CCCCC4)o3)ccc12` [GW560116], the “%Inh” value with LYN stood at 0%; in the test with LZK, 7%; with MAK, 52%; in the test with MAP3K15 it was 0%; in the test on MAP3K1 it was 0%; in the test on MAP3K2, 0%. The “%Inh” value with MAP3K3, in the test on MAP3K4, in the test with MAP4K2 and in the test with MAP4K3 was 0% throughout.
Turning to `COc1ccc(C2=C(Nc3cccc(C(=O)O)c3)C(=O)NC2=O)cc1` [SB-390765], the “%Inh” value with LYN is recorded as 21%; with LZK, 52%; in the test with MAK it was 36%; with MAP3K15, 15%; in the test on MAP3K1, 18%; in the test on MAP3K2, 12%. Also, the “%Inh” value in the test with MAP3K3 is 7%; in the test on MAP3K4, 9%; in the test on MAP4K2, 32%; with MAP4K3, 2%.
On to `COc1ccc(CNC(=O)NC2CCN(c3ccnc(Nc4cc(OC)c(OC)c(OC)c4)n3)C2)cc1` (stereo not drawn) [GSK1379748], for which the “%Inh” value in the test with LYN is on record as 0%; with LZK, 43%; in the test with MAK, 17%; in the test with MAP3K15 it was 0%; in the test with MAP3K1 it was 0%; with MAP3K2, 0%. Besides, the “%Inh” value with MAP3K3 turned out to be 0%; in the test on MAP3K4 it was 2%; with MAP4K2, 5%; in the test on MAP4K3, 0%.
`Nc1ncnc2[nH]c(-c3ccccc3)nc12` [AH5015]: the “%Inh” value with LYN is 7%; in the test with LZK, 0%; in the test with MAK, 0%; in the test with MAP3K15 it was 0%; in the test with MAP3K1, 16%; in the test on MAP3K2, 0%. In addition, the “%Inh” value with MAP3K3, in the test on MAP3K4, in the test with MAP4K2 and in the test on MAP4K3 was 0% in each case.
For `COc1ccc(Nc2nccc(-c3cccc(NC(=O)c4cc5cc(F)ccc5[nH]4)c3)n2)cc1` [GSK1229782], the “%Inh” value in the test with LYN was determined as 0%; in the test on LZK it was 33%; in the test on MAK, 36%; with MAP3K15, 0%; in the test on MAP3K1 it was 5%; in the test with MAP3K2, 38%. Besides, the “%Inh” value with MAP3K3 was found to be 0%; with MAP3K4, 21%; with MAP4K2 it was 0%; in the test on MAP4K3, 0%.
Regarding `COC(=O)c1c(-c2ccccc2)c2cc(C(=O)O)ccc2c(=O)n1Cc1ccccc1`, the “%Inh” value in the test with LYN is reported as 16%; in the test with LZK it was 0%; in the test on MAK, 0%; in the test with MAP3K15, 8%; with MAP3K1, 0%; in the test on MAP3K2, 0%. The “%Inh” value in the test with MAP3K3 amounted to 0%; with MAP3K4, 4%; in the test on MAP4K2 it was 0%; in the test on MAP4K3, 0%.
As for `COc1cc2ncn(-c3cc(OCC4CCCO4)c(C(N)=O)s3)c2cc1OC` (stereo not drawn) [GSK204607], the “%Inh” value in the test with LYN was found to be 0%; with LZK it was 0%; with MAK, 9%; in the test on MAP3K15 it was 0%; in the test with MAP3K1, 50%; in the test with MAP3K2, 0%. The “%Inh” value in the test with MAP3K3 is reported as 0%; with MAP3K4 it was 0%; in the test on MAP4K2, 0%; in the test on MAP4K3, 70%.
Take `CC1=C(C(=O)Nc2cc3cn[nH]c3cc2F)C(c2ccc(C(F)(F)F)cc2)CC(=O)N1` (stereo not drawn) [GSK429286]: the “%Inh” value in the test with LYN is listed as 0%; in the test on LZK, 0%; in the test with MAK, 0%; in the test with MAP3K15, 16%; with MAP3K1, 30%; in the test with MAP3K2 it was 3%. The “%Inh” value with MAP3K3, with MAP3K4, with MAP4K2 and in the test on MAP4K3 was 0% each time.
Take `O=C(Nc1n[nH]c2nc(-c3nccs3)c(Br)cc12)C1CC1` [SB-742251]: the “%Inh” value is on record as 19% in the test on LYN; 26% with LZK; 33% with MAK; 0% in the test with MAP3K15; 21% in the test with MAP3K1; 0% in the test on MAP3K2. Also, the “%Inh” value in the test on MAP3K3, with MAP3K4, in the test with MAP4K2 and with MAP4K3 was 0% in each case.
In the case of `CCCc1ccc(S(=O)(=O)NC2CCN(c3ccnc(Nc4ccc(F)cc4)n3)C2)cc1` (stereo not drawn) [GSK1379715], the “%Inh” value in the test with LYN is 0%; in the test with LZK, 0%; in the test with MAK, 60%; in the test with MAP3K15, 0%; in the test on MAP3K1 it was 15%; with MAP3K2 it was 2%. The “%Inh” value was 0% with MAP3K3, 44% with MAP3K4, 0% in the test with MAP4K2 and 1% in the test on MAP4K3.
